According to PubChem BioAssay (Tox21):
Where “and” joins values, the source holds several entries; their conditions need not be identical. Identical values can stand only once. Results filed as inconclusive are left out. Entries that show only a call come without a potency. Calls of active or inactive are those of the source. Calls follow the shape of the dose curve; as a rule, active = well fitted activation curve with a large enough effect in the repeat runs; inconclusive = weak or mixed curves; inactive = flat fitted curve, though single readings scatter.

Assay: A CellTox Green Cytotoxicity Assay to monitor cytotoxicity in HepG2 cells - 16 hour (AID 1224876); also: nearly all actives have a fitted effect of over 45% in size
Conditions: CellTox Green fluorescence; series mostly up to 76.8 µM
Description: National Center for Advancing Translational Sciences [NCATS]
NIH Chemical Genomics Center [NCGC]
U.S. Environmental Protection Agency [EPA]
National Institutes of Environmental Health Sciences [NIEHS]
National Toxicology Program [NTP]
Cell-based models are critical for drug discovery. Determining the natural cytotoxic effects resulting from test compounds is an essential research activity. A CellTox Green Cytotoxicity Assay to monitor cytotoxicity in real time of continues cell culture during 40 hours of the compound treatment was used to screen Tox21 10K library compounds in HepG2 cells. CellTox Green Cytotoxicity Assay is a nonlytic, homogeneous, biofluorescent method to measure cytotoxicity in cell culture after experimental manipulation. The assay system uses a proprietary asymmetric cyanine dye that is excluded from viable cells but preferentially stains the dead cell's DNA. […] Viable cells produce no appreciable increases in fluorescence. Therefore, the fluorescence signal produced by the binding interaction with dead cell DNA is proportional to cytotoxicity.
The mixture of HepG2 cell suspension and reagents were dispensed at 600cells/6 ul/well in 1536-well tissue culture treated black solid bottom plates using a Multidrop dispenser. After the assay plates were incubated at a 37 C/5% CO2 incubator for 5 hours, 23 nL of compounds dissolved in DMSO, positive and negative controls was transferred to the assay plate by a pintool work station. The plates were incubated at 37 C for 40 hours. The fluorescence intensity were measured at 0h, 8h, 16h, 24h, 32h and 40h time points using ViewLux plate reader during compound treatment.
Potency is read from the fitted curve at half-maximal effect.

Structure (SMILES)	Potency	cytotoxicity increase
CC(=O)Nc1ccc(O)cc1	inactive	
CC1=C(/C=C/C(C)=C/C=C/C(C)=C\C=O)C(C)(C)CCC1	inactive	
C=C(C)CCCC	inactive	
CC1CCCCC1	inactive	
CCOC(OCC)C(=O)c1ccccc1	inactive	
Nc1ccc2cc3ccc(N)cc3nc2c1	49 µM (active) and 21.3 µM (active)	
Cc1ccc(-n2[nH]c(C)c(N=Nc3cccc(-c4cccc(C(=O)O)c4)c3O)c2=O)cc1C	inactive	
CCCC(=O)OCC(COC(=O)CCC)OC(=O)CCC	inactive	
Cc1c(-c2ccc(O)cc2)n(Cc2ccc(OCCN3CCCCCC3)cc2)c2ccc(O)cc12	23.9 µM (active)	
CCC1CCCCC1	inactive	
Cc1c(C(=O)O)cccc1[N+](=O)[O-]	inactive	
C/C=C/C=N/NC(=O)c1ccncc1	inactive	
C=CC(=O)OCC(O)COc1ccccc1 (stereo not given)	inactive	
CCCCCCCCCCCCCCCC	inactive	
ClC/C=C\CCl	inactive	
Nc1ncnc2c1ncn2[C@@H]1O[C@H](COP(=O)(O)O)[C@@H](O)[C@H]1O	inactive	
Cc1cccc(Br)c1	inactive	
N#CSCSc1nc2ccccc2s1	54.9 µM (active)	
O=C1NCN(c2ccccc2)C12CCN(CCCC(c1ccc(F)cc1)c1ccc(F)cc1)CC2	9.52 µM (active)	
CCC(C)(C)c1cc(O)c(C(C)(C)CC)cc1O	inactive	

Structure (SMILES)	Potency	cytotoxicity increase
CCc1cccc(CC)c1N(COC)C(=O)CS(=O)(=O)O	inactive	
CCCCCCCCCCCCCCCCCO		1.01% [at 15.8 µM] (inactive)
CCN1CCN(c2cc(-c3ccc(F)cc3)c3c(n2)CCCCCC3)CC1		12.3% [at 15.8 µM] (inactive)
C[Si](C)(C)Cl	inactive	
C=CC(=O)OCCN(CC)CC	inactive	
CCC(C)C(=O)OC (stereo not given)	inactive	
CCOC(=O)CN	inactive	
COc1nccnc1CC(C)C	inactive	
CCCCCCCCCCCCCC[n+]1ccccc1	19.5 µM (active)	
CC(=O)C=O	inactive	
COc1ccc(-n2nc(CCC(=O)N(C)O)cc2-c2ccc(Cl)cc2)cc1	inactive	
COC(=O)CC(C)CCC=C(C)C (stereo not given)	inactive	
O=C1c2c(O)ccc([N+](=O)[O-])c2C(=O)c2c([N+](=O)[O-])ccc(O)c21	inactive	
CCO[Si](C)(C)OCC	inactive	
O=C(O)c1cccc(Cl)n1	inactive	
CCCCCCCCCCOCC(O)CN (stereo not given)	19 µM (active)	
COc1ccc(C#N)cc1	inactive	
C=CC(=O)OCCOCC(CC)(COCCOC(=O)C=C)COCCOC(=O)C=C	inactive	
CO[C@H]1C=CO[C@@]2(C)Oc3c(C)c(O)c4c(O)c(cc(O)c4c3C2=O)NC(=O)/C(C)=C\C=C/[C@H](C)[C@H](O)[C@@H](C)[C@@H](O)[C@@H](C)[C@H](OC(C)=O)[C@@H]1C	inactive	
OCCC(O)CO (stereo not given)	inactive	
